This assay concerns PRMT1 (protein arginine N-methyltransferase 1). As to the kind of experiment: small molecules binding arginine methyltransferase PRMT1 – biochemical, small-molecule microarray, 635 nm fluorescence, primary screen (AID 1088). As to conditions: higher = more signal.
On to `Cc1ccc(S[C@]2(C(=O)O)CC(=O)N(Cc3cc(C(F)(F)F)cc(C(F)(F)F)c3)[C@@H]2c2ccc(CO)cc2)cc1`, for which the composite z-score is -0.224. Compound `CCOC(=O)[C@H]1[C@@H]2C(=O)N3CCC[C@H]3[C@H](O[Si](C(C)C)(C(C)C)C(C)C)[C@H]2C=C2CCN(S(=O)(=O)c3ccc(C)cc3)C[C@H]21` had a composite z-score of 1.55. `CO[C@H]1O[C@H](CO)[C@@H](OC(=O)Nc2ccccc2-c2ccccc2)[C@H](OC(=O)Nc2ccc3c(c2)OCO3)[C@H]1OC(=O)Nc1ccc2c(c1)OCO2` gave a composite z-score of 1.53.

In turn, `COc1ccccc1CN1C(=O)c2ccccc2[C@@]2(Cc3ccccc3N(CC(F)(F)F)C2=O)[C@@H]1c1ccc(CO)cc1` displayed a composite z-score of 0.955. As for `CN(C)C(=O)[C@@]1(Cc2ccccc2CN=[N+]=[N-])N=C(c2ccc(OCCCO)cc2)O[C@H]1c1ccccc1CN=[N+]=[N-]`, the figure is 0.88.

With `COc1ccc(CCN2C(=O)[C@@]3(Cc4ccccc42)c2ccccc2C(=O)N(Cc2ccccc2OC)[C@H]3c2ccc(CO)cc2)cc1`, the composite z-score was 0.177. In turn, `O=C1C2C=CC(C(O)c3ccc(Br)cc3)N(Nc3ccccc3F)C2C(=O)N1c1ccccc1` (stereo unspecified) gave a composite z-score of 0.566.

The compound `C=CCC(OC(C)=O)[C@@H]1[C@@H](N(Cc2cccc3ccccc23)C(=O)Cc2ccc(OC)cc2)c2cc(OCCCO)ccc2N1C(=O)c1ccc2ccccc2n1` (stereo partly specified) yielded a composite z-score of 0.892. Compound `COC(=O)C(CC#Cc1ccc2c(c1)[C@]1(C(=O)N2)[C@H](c2ccccc2OCCO)N2[C@H](c3ccccc3)[C@H](c3ccccc3)OC(=O)[C@H]2[C@@H]1C(=O)NC[C@H](O)c1ccccc1)C(=O)OC` gave a composite z-score of 1.54. Consider `COc1ccc([Si](C)(C)[C@H]2[C@H](CCO)O[C@@]3(C(=O)N(Cc4cccc(N5C(=O)COc6ccccc65)c4)c4ccccc43)[C@@H]2C)cc1`, for which the composite z-score worked out at 0.911. Consider `CCCCCCc1nc(C2CC2)cc2c1[Si](C(C)C)(C(C)C)OC2`, for which the composite z-score was -0.439.

`C=CCNC(=O)[C@@H]1[C@H]2C(=O)O[C@H](c3ccccc3)[C@H](c3ccccc3)N2[C@H](c2ccc(O)cc2)[C@@]12C(=O)N(C(=O)OCCOC)c1ccc(C#CC3(O)CCCCCC3)cc12` had a composite z-score of -0.14.

Compound `CC(CO)N1C(=O)[C@@H]2[C@H]3C(=O)OCC=C[C@H]3OC23C=CCN(Cc2ccccc2)C(=O)[C@@H]13` (stereo partly specified) registered a composite z-score of -1.28. The figure for `[N-]=[N+]=NCc1ccccc1C[C@@]1(C(=O)NCc2ccccc2)N=C(c2ccc(OCCCO)cc2)O[C@@H]1c1ccccc1N=[N+]=[N-]` is 1.18; for `C=CCN1Cc2ccccc2[C@H]2OC(c3ccc(OCCCO)cc3)=N[C@@]2(CC=C)C1=O` it is 1.53; for `Cc1cc(C)cc(N2C(=O)CSC2c2cccc([N+](=O)[O-])c2)c1` (stereo unspecified) it is 1.56. The figure for `CCOc1cc(C(O)C2C=CC3C(=O)N(C)C(=O)C3N2Nc2ccccc2)ccc1O` (stereo unspecified) is 1.13. Turning to `[N-]=[N+]=Nc1ccccc1C[C@]1(C(N)=O)N=C(c2ccc(OCCCO)cc2)O[C@H]1c1ccccc1N=[N+]=[N-]`, the composite z-score was found to be 1.55. As for `NC(=O)NCC#Cc1ccc2c(c1)[C@]1(C(=O)N2)[C@H](C(=O)O)[C@H]2C(=O)O[C@H](c3ccccc3)[C@H](c3ccccc3)N2[C@@H]1c1ccc(OCCO)cc1`, the figure is 1.1; as for `CCCCCCc1nc(C2CC2)cc2c1[Si](C(C)C)(C(C)C)O[C@H]2c1ccccc1`, -0.147; as for `COc1cc2c(cc1OC)CN(C(=O)[C@@H]1[C@H]3C(=O)O[C@H](c4ccccc4)[C@H](c4ccccc4)N3[C@H](c3ccc(OCCO)cc3)[C@@]13C(=O)Nc1ccc(C#CC4(O)CCCCCC4)cc13)CC2`, 1.54. In turn, `O=C1C[C@@](C(=O)NCCN2CCOCC2)(c2ccc([N+](=O)[O-])cc2)[C@@H](c2ccc(CO)cc2I)N1C1CCCCC1` came in with a composite z-score of 1.3. Compound `COC(=O)[C@@]1(Cc2ccc(F)cc2)[C@H]2c3cc(C(=O)N4CCCC4)n(CCc4ccc(O)c(O)c4)c3C[C@H]2CN1C(=O)c1ccccc1` gave a composite z-score of -0.522. The figure for `CC(C)N1C(=O)C[C@@](C(=O)NCCCN(C)C)(c2ccc([N+](=O)[O-])cc2)[C@H]1c1ccc(CO)cc1` is -0.139. As for `COC(=O)C1=CC(CCCO)=CC(C2CC2)N(C)C=C1C(=O)OC` (stereo unspecified), the figure is 0.723.

Regarding `COC(=O)c1c(CC[C@@H](CO)NC(=O)N2CCC[C@H]2Cn2cc(Cc3ccccc3)nn2)oc(C(C)=O)c1C(=O)OC`, the composite z-score was 1.28. As to `O=C(N1CCCCC1)[C@@]1(CCS(=O)(=O)c2ccccc2)COC(c2ccc(OCCCO)cc2)=N1`, the composite z-score worked out at 1.54. The figure for `CC1=C[C@@]2(CO)C(=O)[C@]3(CO3)[C@@H]1[C@H]1[C@]2(C)C=C(CO)C(=O)[C@]12CO2` is 0.295; for `CCCNC(=O)[C@@]1(c2ccc([N+](=O)[O-])cc2)CC(=O)N(C2CCCCC2)[C@@H]1c1ccc(CO)cc1` it is 1.57; for `NC(=O)NCC#Cc1ccc2c(c1)[C@]1(C(=O)N2)[C@H](C(=O)NC[C@H](O)c2ccccc2)[C@H]2C(=O)O[C@H](c3ccccc3)[C@H](c3ccccc3)N2[C@@H]1c1ccc(OCCO)cc1` it is 0.889.

In turn, `O=C1NC(=O)C2C1C=CC(C(O)CCc1ccccc1)N2Nc1ccc(Cl)cc1Cl` (stereo unspecified) gave a composite z-score of 0.23. Consider `CCCCC=C[C@@H](NC(=O)c1ccc(-c2ccccc2)cc1)c1ccccc1`, for which the composite z-score is 0.246. Consider `COc1ccc([Si](C)(C)[C@@H]2[C@@H](CC(=O)N(CCO)Cc3ccccc3)O[C@]3(C(=O)N(Cc4cccc(N5CCOC5=O)c4)c4ccccc43)[C@H]2C)cc1`, for which the composite z-score turned out to be 1.55. The compound `CC(C)N1CC=CC23O[C@@H]4C=CCOC(=O)[C@@H]4[C@H]2C(=O)N(CCCO)[C@@H]3C1=O` (stereo partly specified) came in with a composite z-score of 0.943. With `C=CCNC(=O)[C@H]1[C@@H]2C(=O)O[C@@H](c3ccccc3)[C@@H](c3ccccc3)N2[C@@H](c2ccc(O)cc2)[C@]12C(=O)N(C(=O)OCCOC)c1ccccc12`, the composite z-score was 1.42. The compound `O=C1OCC=C[C@H]2OC34C=CCN(c5ccc(Cl)cc5)C(=O)[C@H]3N(CCO)C(=O)[C@@H]4[C@@H]12` (stereo partly specified) showed a composite z-score of 0.197.

Values taken from PubChem BioAssay.
